Experiments:
Assay in all cases: DAPPL (digital affinity profiling via proximity ligation, sequencing); 10 mM Tris-HCl pH 7.5, 50 mM NaCl, 1 mM DTT, 4% glycerol, room temperature, 30 min; GST-TFs on glutathione beads, 16-mer random dsDNA library, 0.1% formaldehyde crosslink after washing; high values mean tight binding
FEV = biological target: T1, FEV (Homo sapiens, UniProt Q99581 1-238); details: protein: recombinant; tags: N-terminal GST; dsDNA, one strand shown
T1 sequence: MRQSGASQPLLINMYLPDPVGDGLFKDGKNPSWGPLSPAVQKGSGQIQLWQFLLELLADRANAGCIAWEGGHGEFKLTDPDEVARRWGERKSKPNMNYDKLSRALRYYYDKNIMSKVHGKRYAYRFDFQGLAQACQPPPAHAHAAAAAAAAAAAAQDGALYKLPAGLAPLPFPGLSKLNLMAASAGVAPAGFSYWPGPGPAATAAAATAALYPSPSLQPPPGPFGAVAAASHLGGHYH
Summary of the method: (§1)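 Binding signal is each hexamer's read frequency for a factor divided by its frequency in the tag-only sample. The factors were GST-fused human transcription factors from yeast, captured on glutathione beads, DNA-barcoded and pooled with that sample. Pools were incubated with 200 nmole of a random double-stranded 16-mer DNA library in Tris/NaCl/DTT/glycerol buffer at room temperature for 30 min, then washed, crosslinked with 0.1% formaldehyde, proximity-ligated with BsaI/T4 ligase (1 h, 37 °C), PCR-amplified and sequenced on an Illumina NextSeq500.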

ETV5 = ETV5 (Homo sapiens, UniProt P41161 1-510); details: protein: recombinant; tags: N-terminal GST; dsDNA, one strand shown
ETV5, sequence (P41161 whole entry): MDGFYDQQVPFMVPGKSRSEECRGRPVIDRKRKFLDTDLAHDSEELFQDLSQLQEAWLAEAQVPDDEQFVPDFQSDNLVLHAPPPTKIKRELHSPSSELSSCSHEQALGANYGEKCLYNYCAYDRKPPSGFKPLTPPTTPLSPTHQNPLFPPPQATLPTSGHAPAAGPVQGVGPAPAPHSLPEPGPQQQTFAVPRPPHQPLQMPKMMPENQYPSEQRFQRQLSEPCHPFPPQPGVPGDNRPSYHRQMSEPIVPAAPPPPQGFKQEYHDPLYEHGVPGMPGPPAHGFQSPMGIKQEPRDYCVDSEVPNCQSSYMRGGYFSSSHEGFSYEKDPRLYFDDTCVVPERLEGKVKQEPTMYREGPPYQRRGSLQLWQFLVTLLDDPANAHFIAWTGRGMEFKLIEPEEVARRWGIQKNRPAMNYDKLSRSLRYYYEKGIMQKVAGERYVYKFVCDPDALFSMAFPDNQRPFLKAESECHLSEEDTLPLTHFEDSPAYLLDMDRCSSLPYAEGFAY
Summary of the method: as §1

HSF1 = HSF1 (Homo sapiens, UniProt Q00613 1-529); details: protein: recombinant; tags: N-terminal GST; chain copies: 3; dsDNA, one strand shown
HSF1, sequence (Q00613 whole entry): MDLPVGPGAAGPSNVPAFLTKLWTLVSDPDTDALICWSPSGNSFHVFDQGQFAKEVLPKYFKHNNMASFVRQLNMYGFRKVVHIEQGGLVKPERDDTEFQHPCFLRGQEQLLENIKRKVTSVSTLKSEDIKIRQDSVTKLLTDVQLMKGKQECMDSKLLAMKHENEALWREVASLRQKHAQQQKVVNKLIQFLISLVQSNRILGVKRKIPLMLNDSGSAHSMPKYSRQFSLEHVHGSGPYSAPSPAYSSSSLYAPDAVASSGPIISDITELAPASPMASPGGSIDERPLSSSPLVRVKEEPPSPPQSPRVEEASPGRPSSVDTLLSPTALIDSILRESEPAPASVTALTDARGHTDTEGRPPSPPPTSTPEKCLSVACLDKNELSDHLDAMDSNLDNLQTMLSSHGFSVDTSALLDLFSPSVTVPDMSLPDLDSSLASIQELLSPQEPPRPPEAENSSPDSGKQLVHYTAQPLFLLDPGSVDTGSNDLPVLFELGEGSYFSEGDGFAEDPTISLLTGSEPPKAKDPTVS
Summary of the method: as §1

ELF4 = ELF4 (Homo sapiens, UniProt Q99607 1-663); details: protein: recombinant; tags: N-terminal GST; dsDNA, one strand shown
ELF4, sequence (Q99607 whole entry): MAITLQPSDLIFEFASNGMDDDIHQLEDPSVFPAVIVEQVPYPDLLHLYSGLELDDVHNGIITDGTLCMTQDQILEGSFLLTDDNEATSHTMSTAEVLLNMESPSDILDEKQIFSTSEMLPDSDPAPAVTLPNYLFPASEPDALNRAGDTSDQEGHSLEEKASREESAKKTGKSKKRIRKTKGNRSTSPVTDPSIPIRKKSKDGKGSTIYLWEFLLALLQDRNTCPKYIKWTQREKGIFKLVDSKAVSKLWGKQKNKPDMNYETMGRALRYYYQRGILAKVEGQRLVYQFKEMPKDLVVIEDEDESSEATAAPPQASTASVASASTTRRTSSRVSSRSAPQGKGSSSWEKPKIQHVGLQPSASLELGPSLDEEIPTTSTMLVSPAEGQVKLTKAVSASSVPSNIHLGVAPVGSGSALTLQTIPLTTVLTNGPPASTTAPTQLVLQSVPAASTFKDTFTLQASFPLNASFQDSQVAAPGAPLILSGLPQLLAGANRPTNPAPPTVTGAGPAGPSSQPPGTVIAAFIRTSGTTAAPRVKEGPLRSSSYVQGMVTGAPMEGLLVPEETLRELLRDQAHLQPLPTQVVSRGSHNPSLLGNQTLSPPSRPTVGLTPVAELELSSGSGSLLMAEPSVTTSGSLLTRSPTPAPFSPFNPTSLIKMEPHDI
Summary of the method: as §1

ELK4 = biological target: T2, ELK4 (Homo sapiens, UniProt P28324-2 1-405); details: protein: recombinant; tags: N-terminal GST; dsDNA, one strand shown
T2 sequence: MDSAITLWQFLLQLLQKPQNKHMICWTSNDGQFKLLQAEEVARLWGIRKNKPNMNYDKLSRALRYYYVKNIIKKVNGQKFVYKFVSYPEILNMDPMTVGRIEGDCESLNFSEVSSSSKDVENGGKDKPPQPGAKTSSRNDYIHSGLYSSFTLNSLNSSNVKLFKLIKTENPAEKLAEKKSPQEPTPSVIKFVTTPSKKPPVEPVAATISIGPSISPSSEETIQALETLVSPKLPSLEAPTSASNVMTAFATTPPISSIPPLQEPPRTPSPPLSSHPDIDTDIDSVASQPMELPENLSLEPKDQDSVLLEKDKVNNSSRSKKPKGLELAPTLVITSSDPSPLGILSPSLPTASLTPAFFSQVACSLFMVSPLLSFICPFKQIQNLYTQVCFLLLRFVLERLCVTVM
Summary of the method: as §1

ETV2 = biological target: T3, ETV2 (Homo sapiens, UniProt O00321 1-342); details: protein: recombinant; tags: N-terminal GST; dsDNA, one strand shown
T3 sequence: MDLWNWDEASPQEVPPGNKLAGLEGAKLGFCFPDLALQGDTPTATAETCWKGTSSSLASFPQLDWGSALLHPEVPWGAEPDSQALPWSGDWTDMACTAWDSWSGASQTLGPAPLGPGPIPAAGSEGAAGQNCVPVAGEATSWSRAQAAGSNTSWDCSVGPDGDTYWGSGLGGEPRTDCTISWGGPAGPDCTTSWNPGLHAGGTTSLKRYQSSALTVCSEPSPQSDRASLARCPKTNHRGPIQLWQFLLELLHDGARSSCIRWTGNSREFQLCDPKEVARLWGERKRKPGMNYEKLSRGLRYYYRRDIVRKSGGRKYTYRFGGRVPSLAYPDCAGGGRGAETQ
Summary of the method: as §1

ELF3 = biological target: T4, ELF3 (Homo sapiens, UniProt P78545 1-371); details: protein: recombinant; tags: N-terminal GST; dsDNA, one strand shown
T4 sequence: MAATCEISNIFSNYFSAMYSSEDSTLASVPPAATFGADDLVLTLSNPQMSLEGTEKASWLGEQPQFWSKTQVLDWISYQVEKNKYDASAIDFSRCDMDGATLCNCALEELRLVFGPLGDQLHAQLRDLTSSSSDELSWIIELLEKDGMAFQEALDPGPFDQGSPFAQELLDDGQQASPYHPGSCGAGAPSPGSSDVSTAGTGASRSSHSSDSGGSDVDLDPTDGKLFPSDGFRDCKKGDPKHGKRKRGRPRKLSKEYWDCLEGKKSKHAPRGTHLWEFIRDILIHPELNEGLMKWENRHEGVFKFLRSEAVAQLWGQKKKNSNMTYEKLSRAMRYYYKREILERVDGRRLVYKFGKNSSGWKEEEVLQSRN
Summary of the method: as §1

CRX = CRX (Homo sapiens, UniProt O43186 1-299); details: protein: recombinant; tags: N-terminal GST; dsDNA, one strand shown
CRX, sequence (O43186 whole entry): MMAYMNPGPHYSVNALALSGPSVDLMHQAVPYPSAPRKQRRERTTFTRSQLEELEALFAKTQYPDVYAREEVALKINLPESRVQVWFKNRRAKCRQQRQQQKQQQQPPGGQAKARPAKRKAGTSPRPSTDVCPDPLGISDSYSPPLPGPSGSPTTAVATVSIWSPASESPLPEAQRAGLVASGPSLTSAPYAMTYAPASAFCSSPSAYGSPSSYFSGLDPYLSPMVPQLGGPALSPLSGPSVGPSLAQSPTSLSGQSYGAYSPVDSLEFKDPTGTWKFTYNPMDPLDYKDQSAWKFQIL
Summary of the method: as §1

ETV1 = ETV1 (Homo sapiens, UniProt P50549 1-477); details: protein: recombinant; tags: N-terminal GST; dsDNA, one strand shown
ETV1, sequence (P50549 whole entry): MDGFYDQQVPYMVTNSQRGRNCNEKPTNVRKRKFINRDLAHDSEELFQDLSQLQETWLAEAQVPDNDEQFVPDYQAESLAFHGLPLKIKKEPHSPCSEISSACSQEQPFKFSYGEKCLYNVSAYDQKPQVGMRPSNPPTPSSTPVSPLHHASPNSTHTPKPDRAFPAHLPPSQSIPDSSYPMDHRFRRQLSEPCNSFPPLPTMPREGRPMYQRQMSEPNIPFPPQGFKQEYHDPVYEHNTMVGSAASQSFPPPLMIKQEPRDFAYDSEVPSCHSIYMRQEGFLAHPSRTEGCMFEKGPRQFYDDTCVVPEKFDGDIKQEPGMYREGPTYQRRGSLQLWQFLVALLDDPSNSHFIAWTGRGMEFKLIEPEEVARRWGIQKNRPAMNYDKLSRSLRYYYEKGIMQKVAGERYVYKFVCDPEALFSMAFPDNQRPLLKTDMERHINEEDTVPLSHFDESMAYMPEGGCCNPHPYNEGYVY
Summary of the method: as §1

ERF = biological target: T5, ERF (Homo sapiens, UniProt P50548 1-548); details: protein: recombinant; tags: N-terminal GST; dsDNA, one strand shown
T5 sequence: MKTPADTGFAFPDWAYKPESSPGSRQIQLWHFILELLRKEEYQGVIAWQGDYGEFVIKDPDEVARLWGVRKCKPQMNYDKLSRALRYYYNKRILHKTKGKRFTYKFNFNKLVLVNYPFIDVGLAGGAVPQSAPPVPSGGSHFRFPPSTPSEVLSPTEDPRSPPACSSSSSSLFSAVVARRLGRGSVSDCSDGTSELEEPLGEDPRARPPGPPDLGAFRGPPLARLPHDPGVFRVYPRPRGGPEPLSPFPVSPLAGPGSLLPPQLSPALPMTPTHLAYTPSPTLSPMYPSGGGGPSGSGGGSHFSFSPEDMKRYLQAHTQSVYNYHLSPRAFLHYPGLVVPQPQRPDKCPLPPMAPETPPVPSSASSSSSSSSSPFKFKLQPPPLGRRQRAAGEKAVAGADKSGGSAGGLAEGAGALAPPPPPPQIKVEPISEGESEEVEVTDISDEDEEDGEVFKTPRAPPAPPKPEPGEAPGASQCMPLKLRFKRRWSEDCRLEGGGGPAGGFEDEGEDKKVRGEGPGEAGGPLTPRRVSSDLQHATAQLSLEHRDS
Summary of the method: as §1

ETV3L = biological target: T6, ETV3L (Homo sapiens, UniProt Q6ZN32 1-361); details: protein: recombinant; tags: N-terminal GST; dsDNA, one strand shown
T6 sequence: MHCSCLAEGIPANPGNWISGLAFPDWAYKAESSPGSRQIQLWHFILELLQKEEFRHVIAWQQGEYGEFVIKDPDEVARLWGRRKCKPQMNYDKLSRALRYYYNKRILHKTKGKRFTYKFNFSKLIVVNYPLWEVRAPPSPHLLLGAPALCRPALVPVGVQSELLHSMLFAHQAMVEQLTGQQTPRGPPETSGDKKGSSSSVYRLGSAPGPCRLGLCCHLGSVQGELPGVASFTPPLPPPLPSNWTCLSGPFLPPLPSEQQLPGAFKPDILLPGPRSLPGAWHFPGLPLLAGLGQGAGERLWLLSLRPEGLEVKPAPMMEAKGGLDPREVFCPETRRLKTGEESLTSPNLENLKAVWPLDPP
Summary of the method: as §1

ETS2 = biological target: T7, ETS2 (Homo sapiens, UniProt P15036 1-469); details: protein: recombinant; tags: N-terminal GST; dsDNA, one strand shown
T7 sequence: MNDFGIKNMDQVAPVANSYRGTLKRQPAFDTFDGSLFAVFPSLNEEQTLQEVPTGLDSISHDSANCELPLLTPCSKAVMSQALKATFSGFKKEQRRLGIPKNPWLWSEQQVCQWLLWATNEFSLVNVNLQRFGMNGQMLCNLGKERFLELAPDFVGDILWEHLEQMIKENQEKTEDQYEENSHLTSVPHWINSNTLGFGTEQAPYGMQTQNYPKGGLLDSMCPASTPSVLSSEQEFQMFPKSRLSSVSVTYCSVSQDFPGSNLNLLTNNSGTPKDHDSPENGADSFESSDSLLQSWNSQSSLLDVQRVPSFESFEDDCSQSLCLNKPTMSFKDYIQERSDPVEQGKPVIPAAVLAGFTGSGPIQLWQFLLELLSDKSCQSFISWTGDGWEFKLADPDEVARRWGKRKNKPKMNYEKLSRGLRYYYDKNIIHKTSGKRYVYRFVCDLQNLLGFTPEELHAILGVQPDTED
Summary of the method: as §1

SPDEF = biological target: T8, SPDEF (Homo sapiens, UniProt O95238 1-335); details: protein: recombinant; tags: N-terminal GST; dsDNA, one strand shown
T8 sequence: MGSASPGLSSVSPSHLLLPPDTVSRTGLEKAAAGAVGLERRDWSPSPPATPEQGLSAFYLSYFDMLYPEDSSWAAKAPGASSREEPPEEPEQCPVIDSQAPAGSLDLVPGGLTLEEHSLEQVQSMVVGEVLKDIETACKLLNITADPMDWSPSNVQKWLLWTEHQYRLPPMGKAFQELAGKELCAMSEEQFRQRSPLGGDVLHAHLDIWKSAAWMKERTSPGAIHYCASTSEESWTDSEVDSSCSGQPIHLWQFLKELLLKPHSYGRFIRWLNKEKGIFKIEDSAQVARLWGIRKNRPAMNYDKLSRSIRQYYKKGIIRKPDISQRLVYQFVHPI
Summary of the method: as §1

ETV7 = biological target: T9, ETV7 (Homo sapiens, UniProt Q9Y603 1-341); details: protein: recombinant; tags: N-terminal GST; dsDNA, one strand shown
T9 sequence: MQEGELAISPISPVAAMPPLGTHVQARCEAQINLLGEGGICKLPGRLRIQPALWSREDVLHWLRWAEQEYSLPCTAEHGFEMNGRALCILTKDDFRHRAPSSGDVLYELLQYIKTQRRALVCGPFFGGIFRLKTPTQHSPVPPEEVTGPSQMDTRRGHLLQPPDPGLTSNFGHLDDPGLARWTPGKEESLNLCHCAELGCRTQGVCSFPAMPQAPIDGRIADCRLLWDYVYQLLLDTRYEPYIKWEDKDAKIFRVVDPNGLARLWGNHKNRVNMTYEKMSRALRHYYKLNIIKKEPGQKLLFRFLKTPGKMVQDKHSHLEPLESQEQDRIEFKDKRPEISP
Summary of the method: as §1

ELF5 = biological target: T10, ELF5 (Homo sapiens, UniProt Q9UKW6-2 1-255); details: protein: recombinant; tags: N-terminal GST; dsDNA, one strand shown
T10 sequence: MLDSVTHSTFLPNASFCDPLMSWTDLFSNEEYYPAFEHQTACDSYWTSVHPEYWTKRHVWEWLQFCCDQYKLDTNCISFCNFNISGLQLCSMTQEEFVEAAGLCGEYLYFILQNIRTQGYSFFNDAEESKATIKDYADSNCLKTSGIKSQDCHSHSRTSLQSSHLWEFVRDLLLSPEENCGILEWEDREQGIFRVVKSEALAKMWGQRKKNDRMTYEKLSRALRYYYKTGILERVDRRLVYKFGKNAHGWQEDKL
Summary of the method: as §1

ETV3 = biological target: T11, ETV3 (Homo sapiens, UniProt P41162-2 1-143); details: protein: recombinant; tags: N-terminal GST; dsDNA, one strand shown
T11 sequence: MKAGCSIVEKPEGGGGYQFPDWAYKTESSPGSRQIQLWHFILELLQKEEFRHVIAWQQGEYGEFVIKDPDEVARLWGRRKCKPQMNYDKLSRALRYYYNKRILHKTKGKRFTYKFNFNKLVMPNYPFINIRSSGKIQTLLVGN
Summary of the method: as §1

ETV6 = ETV6 (Homo sapiens, UniProt P41212 1-452); details: protein: recombinant; tags: N-terminal GST; dsDNA, one strand shown
ETV6, sequence (P41212 whole entry): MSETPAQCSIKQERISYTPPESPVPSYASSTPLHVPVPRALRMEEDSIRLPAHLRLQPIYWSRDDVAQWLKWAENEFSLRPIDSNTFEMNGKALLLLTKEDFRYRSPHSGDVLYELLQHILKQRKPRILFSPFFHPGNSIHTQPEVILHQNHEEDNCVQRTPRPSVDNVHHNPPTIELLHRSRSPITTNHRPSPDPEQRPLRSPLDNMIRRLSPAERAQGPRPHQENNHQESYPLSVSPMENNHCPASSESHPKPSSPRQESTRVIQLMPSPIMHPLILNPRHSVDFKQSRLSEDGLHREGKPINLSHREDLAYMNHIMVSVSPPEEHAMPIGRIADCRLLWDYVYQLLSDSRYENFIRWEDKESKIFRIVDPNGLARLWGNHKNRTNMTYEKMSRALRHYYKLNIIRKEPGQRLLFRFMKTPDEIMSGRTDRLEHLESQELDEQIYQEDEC
Summary of the method: as §1

SPIC = biological target: T12, SPIC (Homo sapiens, UniProt Q8N5J4 1-248); details: protein: recombinant; tags: N-terminal GST; dsDNA, one strand shown
T12 sequence: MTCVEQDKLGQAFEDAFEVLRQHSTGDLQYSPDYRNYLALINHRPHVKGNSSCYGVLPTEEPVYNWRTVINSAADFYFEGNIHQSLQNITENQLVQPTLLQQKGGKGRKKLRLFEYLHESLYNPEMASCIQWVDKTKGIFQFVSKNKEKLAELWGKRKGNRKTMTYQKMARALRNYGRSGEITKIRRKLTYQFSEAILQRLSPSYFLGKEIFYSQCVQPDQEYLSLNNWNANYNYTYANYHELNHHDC
Summary of the method: as §1

Sequence | binding signal (FEV) | binding signal (ETV5) | binding signal (HSF1) | binding signal (ELF4) | binding signal (ELK4) | binding signal (ETV2) | binding signal (ELF3) | binding signal (CRX) | binding signal (ETV1) | binding signal (ERF) | binding signal (ETV3L) | binding signal (ETS2) | binding signal (SPDEF) | binding signal (ETV7) | binding signal (ELF5) | binding signal (ETV3) | binding signal (ETV6) | binding signal (SPIC)
TCAAAG | 1.1 fold enrichment (6-mer frequency, TF over GST control) | 1.08 fold enrichment (6-mer frequency, TF over GST control) | 1.17 fold enrichment (6-mer frequency, TF over GST control) | 1.14 fold enrichment (6-mer frequency, TF over GST control) | 1.21 fold enrichment (6-mer frequency, TF over GST control) | 1.03 fold enrichment (6-mer frequency, TF over GST control) | 1.16 fold enrichment (6-mer frequency, TF over GST control) | 1.32 fold enrichment (6-mer frequency, TF over GST control) | 1.13 fold enrichment (6-mer frequency, TF over GST control) | 1.08 fold enrichment (6-mer frequency, TF over GST control) | 1.12 fold enrichment (6-mer frequency, TF over GST control) | 1.12 fold enrichment (6-mer frequency, TF over GST control) | 1.01 fold enrichment (6-mer frequency, TF over GST control) | 1.1 fold enrichment (6-mer frequency, TF over GST control) | 1.04 fold enrichment (6-mer frequency, TF over GST control) | 1.07 fold enrichment (6-mer frequency, TF over GST control) | 1.09 fold enrichment (6-mer frequency, TF over GST control) | 
TACTAG |  | 1.05 fold enrichment (6-mer frequency, TF over GST control) | 1.81 fold enrichment (6-mer frequency, TF over GST control) |  |  | 1.17 fold enrichment (6-mer frequency, TF over GST control) |  | 1.3 fold enrichment (6-mer frequency, TF over GST control) |  | 1.07 fold enrichment (6-mer frequency, TF over GST control) | 1.04 fold enrichment (6-mer frequency, TF over GST control) | 1 fold enrichment (6-mer frequency, TF over GST control) | 1.01 fold enrichment (6-mer frequency, TF over GST control) | 1 fold enrichment (6-mer frequency, TF over GST control) |  |  |  | 1.02 fold enrichment (6-mer frequency, TF over GST control)

Source: paper PMC7862700, “An all-to-all approach to the identification of sequence-specific readers for epigenetic DNA modifications on cytosine”
